S1P4 ag – agonists of human S1P4 receptor. O95977. activation, % at 4.98 µM. actives 0.35% (n = 220,000). S1P4-expressing cell line, agonist reporter assay; in the data active = activation above about 11%;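 also: 0% = DMSO vehicle and 100% = reference agonist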
Target sequence (O95977 whole entry, looked up): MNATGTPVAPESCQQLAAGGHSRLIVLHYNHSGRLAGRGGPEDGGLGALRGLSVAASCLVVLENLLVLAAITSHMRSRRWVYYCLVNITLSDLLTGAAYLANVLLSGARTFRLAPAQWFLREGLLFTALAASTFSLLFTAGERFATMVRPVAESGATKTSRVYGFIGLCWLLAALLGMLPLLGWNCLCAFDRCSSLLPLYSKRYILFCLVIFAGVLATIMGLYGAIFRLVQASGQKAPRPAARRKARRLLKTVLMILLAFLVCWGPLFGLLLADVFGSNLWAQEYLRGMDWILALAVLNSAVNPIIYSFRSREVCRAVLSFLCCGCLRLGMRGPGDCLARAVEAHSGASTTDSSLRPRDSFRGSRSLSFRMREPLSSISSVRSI
Arbovirus anti – antivirals against arbovirus infection; arbovirus infection cell-based antiviral screen; inhibition, % at 10 µM; actives 0.37% (n = 200,000); in the data active = inhibition above about 30%
Redox H2O2 prof – compounds producing H2O2 with reducing agent – biochemical, NIH compound library profiling, artefact control for MLSCN library redox annotation, primary screen. DTT-dependent redox cycling H2O2, phenol red/HRP absorbance; 100% = 100 µM peroxide control, 0% = buffer. actives 0.03% (n = 200,000). activation, % at 10 µM;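 active = activation of at least 50% relative to the plate's high and low controls in the primary single-dose screen; inactive = activation below 50%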;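 also: compound incubated with DTT at 0.8 mM final as the reducing agent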
S1P3 antag – S1P3 (human) receptor antagonism. Q99500. CHO S1P3 NFAT-BLA reporter, FRET fluorescence, antagonist mode. inhibition, % at 4.98 µM. actives 0.27% (n = 170,000). AID 485;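 active = inhibition above the plate cutoff, the mean inhibition of test wells on that plate plus 3 SD, cut at about 28% in these data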;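 also: cells challenged with S1P at its EC80 of 0.8 µM; blue over green emission ratio from cleaved BLA substrate after 4 h stimulation; 0% = S1P-stimulated wells and 100% = unstimulated DMSO-only wells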
p97 ATPase inh – human p97 ATPase inhibition. recombinant p97 ATPase, Kinase-Glo ATP luminescence, 3 h. inhibition, % at 8 µM. actives 0.42% (n = 220,000). AID 1481; in the data active = inhibition above about 15%;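 also: 0% = DMSO vehicle and 100% = wells lacking enzyme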
S1P4 antag – blocks the human S1P4 receptor; inhibition, % at 4.98 µM; actives 0.26% (n = 220,000); S1P4-expressing cells, antagonist mode, reporter read-out; O95977; in the data active = inhibition above about 29%;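 also: 0% = wells stimulated with agonist and 100% = vehicle wells without agonist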
The depositor's hits bear a star. Only some compounds are listed: those with a hit (about 1.6% of all), similar ones and a draw of the others.

What do the screens show for `Cc1ccc2nc(N3C(=O)C(O)=C(C(=O)c4ccc(C)o4)C3c3cccc(O)c3)sc2c1` (stereo unspecified)?
S1P4 ag: 2; Arbovirus anti: 76*; Redox H2O2 prof: 0; S1P3 antag: 9; p97 ATPase inh: 2; S1P4 antag: -22

What do the screens show for `O=C(O)C1CCC(=O)N1Cc1ccccc1Cl` (stereo unspecified)?
S1P4 ag: 15*; Arbovirus anti: 6; Redox H2O2 prof: -1; S1P3 antag: 8; p97 ATPase inh: 3; S1P4 antag: -17

How did O=C(O)c1ccccc1N/N=C\c1ccnc2ccccc12 do in these assays?
S1P4 ag: 0; Arbovirus anti: 31*; Redox H2O2 prof: -4; p97 ATPase inh: -1; S1P4 antag: -10

How did N#Cc1c(-c2ccccc2)nc(SCC(=O)Nc2nnc(C(F)(F)F)s2)[nH]c1=O do in these assays?
S1P4 ag: 0; Arbovirus anti: 73*; Redox H2O2 prof: 0; S1P3 antag: -11; p97 ATPase inh: 7; S1P4 antag: 8

How did N#Cc1c(-c2ccco2)nc(SCC(=O)Nc2ccc(S(N)(=O)=O)cc2)[nH]c1=O do in these assays?
S1P4 ag: -3; Arbovirus anti: 32*; Redox H2O2 prof: 0; p97 ATPase inh: 3; S1P4 antag: -19

Results for OCC1(CCCc2ccccc2)CCN(C2CCSCC2)CC1 ?
S1P4 ag: -2; Arbovirus anti: -6; Redox H2O2 prof: -1; S1P3 antag: 2; p97 ATPase inh: -3; S1P4 antag: 2

What do the screens show for `CCOC(=O)c1cnc2c(-c3ccc(F)cc3)cnn2c1C(F)(F)F`?
S1P4 ag: 0; Arbovirus anti: 62*; Redox H2O2 prof: 0; S1P3 antag: 1; p97 ATPase inh: 0; S1P4 antag: 5

Results for C/C(=N\Nc1nc2ccccc2[nH]1)c1ccc2c(c1)OCO2 ?
S1P4 ag: 1; Arbovirus anti: 36*; Redox H2O2 prof: -4; S1P3 antag: -3; p97 ATPase inh: -1; S1P4 antag: 3

How did CCNc1ccc2c(Cl)cc(=O)oc2c1 do in these assays?
S1P4 ag: 4; Arbovirus anti: -1; Redox H2O2 prof: 1; S1P3 antag: 20; p97 ATPase inh: 0; S1P4 antag: 7

How did COc1ccc(/C=N/NC(=O)c2[nH]nc3c2CCc2ccccc2-3)cc1OC do in these assays?
S1P4 ag: 1; Arbovirus anti: -12; Redox H2O2 prof: 0; S1P3 antag: 1; p97 ATPase inh: 5; S1P4 antag: -7

Results for Cn1nnc(NC(=O)COc2ccc(C3CCCCC3)cc2)n1 ?
S1P4 ag: 0; Arbovirus anti: 14; Redox H2O2 prof: 0; S1P3 antag: -6; p97 ATPase inh: -6; S1P4 antag: -14

What do the screens show for `Cc1cc(/C=c2\sc3nc4ccccc4n3c2=O)c(C)n1-c1ccc(C(=O)O)cc1`?
S1P4 ag: 0; Arbovirus anti: 37*; Redox H2O2 prof: -1; S1P3 antag: 1; p97 ATPase inh: -2; S1P4 antag: -10

Results for COc1ccc2[nH]c(=O)c3c(c2c1)OC(C)(C)C=C3 ?
S1P4 ag: 5; Arbovirus anti: 6; Redox H2O2 prof: -4; S1P3 antag: 67*; p97 ATPase inh: -4; S1P4 antag: 0

Results for CCc1nn2c(N)c(/C=C3\C=Nc4ccccc43)c(=O)nc2s1 ?
S1P4 ag: 0; Arbovirus anti: 31*; Redox H2O2 prof: 0; S1P3 antag: 19; p97 ATPase inh: 13; S1P4 antag: -5

What do the screens show for `CCOc1ccc(NC(=O)Nc2cc(-c3ccccc3)sc2C(=O)OC)cc1`?
S1P4 ag: -2; Arbovirus anti: 34*; Redox H2O2 prof: 1; S1P3 antag: -4; p97 ATPase inh: 2; S1P4 antag: -5

Results for CSc1nsc2nc(=O)c(/C=C3\C=Nc4ccccc43)c(N)n12 ?
S1P4 ag: 1; Arbovirus anti: 38*; Redox H2O2 prof: 3; S1P3 antag: -8; p97 ATPase inh: 10; S1P4 antag: 7

Results for Cc1cccc(C)c1NC(=O)COC(=O)c1ccc([N+](=O)[O-])o1 ?
S1P4 ag: 3; Arbovirus anti: 3; Redox H2O2 prof: -2; S1P3 antag: -13; p97 ATPase inh: 8; S1P4 antag: 7

Results for COc1ccc(OC)c(NC(=O)c2ccc(-n3cccn3)nc2)c1 ?
S1P4 ag: 0; Arbovirus anti: 6; Redox H2O2 prof: 0; p97 ATPase inh: -1; S1P4 antag: 2

Results for O=C(Nc1cccc(Cl)c1)Nc1ccnc(-c2cccnc2)n1 ?
S1P4 ag: 1; Arbovirus anti: 34*; Redox H2O2 prof: -2; S1P3 antag: -12; p97 ATPase inh: 0; S1P4 antag: -17

How did CCOc1ccc(C2=CS/C(=C(\C#N)c3nnc4n3CCCCC4)N2CC)cc1 do in these assays?
S1P4 ag: 15*; Arbovirus anti: -2; Redox H2O2 prof: 0; p97 ATPase inh: -9; S1P4 antag: -5

Results for CC(C)n1c(NCCc2ccccc2)nc2c1c(=O)n(C)c(=O)n2C ?
S1P4 ag: 0; Arbovirus anti: 30*; Redox H2O2 prof: 0; p97 ATPase inh: -4; S1P4 antag: -27

How did COc1ccc(Br)c(C(=O)NC2CCCC2)c1 do in these assays?
S1P4 ag: 1; Arbovirus anti: 17; Redox H2O2 prof: 0; S1P3 antag: -4; p97 ATPase inh: 7; S1P4 antag: -5

What do the screens show for `O=C(c1ccc2c(=O)n(C3CCCC3)c(=S)[nH]c2c1)N1CCc2ccccc21`?
S1P4 ag: -1; Arbovirus anti: -1; Redox H2O2 prof: 1; p97 ATPase inh: 3; S1P4 antag: -13

Results for CCC(C(=O)NC1CCCCC1)n1c(SCc2ccccc2F)nc2ccncc21 (stereo unspecified) ?
S1P4 ag: 1; Arbovirus anti: -5; Redox H2O2 prof: 1; S1P3 antag: -1; p97 ATPase inh: 4; S1P4 antag: 5

How did CCOc1ccc(S(=O)(=O)N2CCN(S(=O)(=O)c3ccc(OCC)cc3)C(C)C2)cc1 (stereo unspecified) do in these assays?
S1P4 ag: -1; Arbovirus anti: -3; Redox H2O2 prof: 1; S1P3 antag: 71*; p97 ATPase inh: 0; S1P4 antag: -2

How did CCN1C(=O)c2cccc3cccc1c23 do in these assays?
S1P4 ag: 0; Arbovirus anti: -5; Redox H2O2 prof: -1; S1P3 antag: 5; p97 ATPase inh: 1; S1P4 antag: 4

What do the screens show for `C=CCNC(=S)Nc1ccc(OC)c(S(=O)(=O)N2CCOCC2)c1`?
S1P4 ag: -1; Arbovirus anti: 9; Redox H2O2 prof: 0; S1P3 antag: -14; p97 ATPase inh: -1; S1P4 antag: -7

How did Cc1noc(C)c1C(=O)Nc1nnc(-c2ccccc2)s1 do in these assays?
S1P4 ag: -1; Arbovirus anti: -4; Redox H2O2 prof: 1; S1P3 antag: -6; p97 ATPase inh: 6; S1P4 antag: 102*

Screens as filed in PubChem BioAssay.
